Hit rate of the full screen: of about 5,500 compounds, about 2,000 (36%) were called active. Roughly 18% stayed inconclusive and do not appear here. Rule as the data show it: active = normalized growth mostly below about 0.91 (no sharp cut-off); inconclusive = no clear call, values can overlap the other calls; inactive = mostly above about 0.92. This is one part of the list.
Assay: chemical genetic growth profiling, strain panel (AID 1159580);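 also: tested at 20 µM; growth read once vehicle control cultures reached saturation at 30 °C; 1 = growth at the plate median or of vehicle wells; lower values mean less growth of the strain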
Conditions: growth OD

Measured: normalized growth

CN[C@@H](C)[C@@H](O)c1ccccc1
inactive: S. cerevisiae deletion strains, locus YKL068W, stronger effect = lower value 0.978 | S. cerevisiae deletion strains, locus YKL085W, strain MDH1 (second series), stronger effect = lower value 0.992 | S. cerevisiae deletion strains, locus YKL085W, strain MDH1, stronger effect = lower value 0.992 | S. cerevisiae deletion strains, locus YKL160W, strain elf1, stronger effect = lower value 0.968 | S. cerevisiae deletion strains, locus YKL190W, strain CNB1, stronger effect = lower value 0.998 | S. cerevisiae deletion strains, locus YKR001C, strain vps1, stronger effect = lower value 0.978 | S. cerevisiae deletion strains, locus YKR026C, strain gcn3, stronger effect = lower value 0.994 | S. cerevisiae deletion strains, locus YKR091W, strain srl3, stronger effect = lower value 1 | S. cerevisiae deletion strains, locus YLL001W, strain dnm1, stronger effect = lower value 1.01 | S. cerevisiae deletion strains, locus YLL026W, stronger effect = lower value 1.01 | S. cerevisiae deletion strains, locus YLL041C, strain sdh2, stronger effect = lower value 1 | S. cerevisiae deletion strains, locus YLR027C, strain aat2, stronger effect = lower value 1 | S. cerevisiae deletion strains, locus YLR039C, strain RIC1, stronger effect = lower value 0.966 | S. cerevisiae deletion strains, locus YLR058C, strain SHM2, stronger effect = lower value 0.988 | S. cerevisiae deletion strains, locus YLR102C, strain apc9, stronger effect = lower value 0.99 | S. cerevisiae deletion strains, locus YLR113W, strain HOG1, stronger effect = lower value 0.984 | S. cerevisiae deletion strains, locus YLR221C, strain rsa3, stronger effect = lower value 0.994 | S. cerevisiae deletion strains, locus YLR258W, strain gsy2, stronger effect = lower value 0.981 | S. cerevisiae deletion strains, locus YLR262C, strain YPT6 (second series), stronger effect = lower value 1.01 | S. cerevisiae deletion strains, locus YLR262C, strain YPT6, stronger effect = lower value 0.914 | S. cerevisiae deletion strains, locus YLR268W, strain sec22, stronger effect = lower value 0.983 | S. cerevisiae deletion strains, locus YLR320W, strain mms22, stronger effect = lower value 0.985 | S. cerevisiae deletion strains, locus YLR330W, strain CHS5, stronger effect = lower value 0.987 | S. cerevisiae deletion strains, locus YLR342W, strain FKS1 (second series), stronger effect = lower value 0.99 | S. cerevisiae deletion strains, locus YLR342W, strain FKS1, stronger effect = lower value 1.01 | S. cerevisiae deletion strains, locus YLR357W, strain rsc2, stronger effect = lower value 0.972 | S. cerevisiae deletion strains, locus YLR370C, strain arc18, stronger effect = lower value 0.982 | S. cerevisiae deletion strains, locus YLR371W, strain rom2, stronger effect = lower value 0.981 | S. cerevisiae deletion strains, locus YLR384C, strain iki3, stronger effect = lower value 0.993 | S. cerevisiae deletion strains, locus YLR418C, strain cdc73, stronger effect = lower value 1.02 | S. cerevisiae deletion strains, locus YML016C, strain PPZ1, stronger effect = lower value 0.987 | S. cerevisiae deletion strains, locus YML032C, strain rad52, stronger effect = lower value 0.979 | S. cerevisiae deletion strains, locus YML120C, strain ndi1, stronger effect = lower value 1.01 | S. cerevisiae deletion strains, locus YML124C, strain tub3, stronger effect = lower value 0.99 | S. cerevisiae deletion strains, locus YMR058W, strain fet3, stronger effect = lower value 1.01 | S. cerevisiae deletion strains, locus YMR078C, strain ctf18, stronger effect = lower value 0.985 | S. cerevisiae deletion strains, locus YMR125W, strain sto1, stronger effect = lower value 0.985 | S. cerevisiae deletion strains, locus YMR129W, stronger effect = lower value 0.976 | S. cerevisiae deletion strains, locus YMR205C, strain PFK2, stronger effect = lower value 0.984 | S. cerevisiae deletion strains, locus YMR223W, strain ubp8, stronger effect = lower value 0.985 | S. cerevisiae deletion strains, locus YMR231W, strain pep5, stronger effect = lower value 0.998 | S. cerevisiae deletion strains, locus YMR263W, strain SAP30, stronger effect = lower value 1.01 | S. cerevisiae deletion strains, locus YMR307W, strain GAS1, stronger effect = lower value 0.881 | S. cerevisiae deletion strains, locus YNL067W, strain RPL9B, stronger effect = lower value 1.04 | S. cerevisiae deletion strains, locus YNL071W, strain lat1, stronger effect = lower value 1.01 | S. cerevisiae deletion strains, locus YNL183C, strain NPR1, stronger effect = lower value 0.978 | S. cerevisiae deletion strains, locus YNL209W, strain ssb2, stronger effect = lower value 0.978 | S. cerevisiae deletion strains, locus YNL233W, strain BNI4, stronger effect = lower value 1.05 | S. cerevisiae deletion strains, locus YNL248C, strain rpa49, stronger effect = lower value 0.986 | S. cerevisiae deletion strains, locus YNL250W, strain rad50, stronger effect = lower value 0.99 | S. cerevisiae deletion strains, locus YNL271C, strain bni1, stronger effect = lower value 0.976 | S. cerevisiae deletion strains, locus YNL298W, strain CLA4, stronger effect = lower value 0.97 | S. cerevisiae deletion strains, locus YNL307C, strain MCK1, stronger effect = lower value 0.992 | S. cerevisiae deletion strains, locus YNL322C, strain KRE1 (second series), stronger effect = lower value 0.977 | S. cerevisiae deletion strains, locus YNR049C, strain mso1, stronger effect = lower value 0.998 | S. cerevisiae deletion strains, locus YNR052C, strain pop2, stronger effect = lower value 0.997 | S. cerevisiae deletion strains, locus YOL006C, strain TOP1, stronger effect = lower value 1.07 | S. cerevisiae deletion strains, locus YOL012C, strain htz1 1.99 | S. cerevisiae deletion strains, locus YOL147C, strain pex11, stronger effect = lower value 0.993 | S. cerevisiae deletion strains, locus YOR001W, strain rrp6, stronger effect = lower value 0.997 | S. cerevisiae deletion strains, locus YOR061W, strain CKA2, stronger effect = lower value 0.971 | S. cerevisiae deletion strains, locus YOR069W, strain VPS5, stronger effect = lower value 0.986 | S. cerevisiae deletion strains, locus YOR070C, strain gyp1, stronger effect = lower value 0.984 | S. cerevisiae deletion strains, locus YOR080W, strain dia2, stronger effect = lower value 0.994 | S. cerevisiae deletion strains, locus YOR083W, strain WHI5, stronger effect = lower value 0.961 | S. cerevisiae deletion strains, locus YOR106W, strain vam3, stronger effect = lower value 1.01 | S. cerevisiae deletion strains, locus YOR136W, strain idh2, stronger effect = lower value 0.991 | S. cerevisiae deletion strains, locus YOR144C, strain elg1, stronger effect = lower value 0.987 | S. cerevisiae deletion strains, locus YOR184W, strain ser1, stronger effect = lower value 0.987 | S. cerevisiae deletion strains, locus YOR231W, strain MKK1, stronger effect = lower value 0.98 | S. cerevisiae deletion strains, locus YOR265W, strain rbl2, stronger effect = lower value 1 | S. cerevisiae deletion strains, locus YOR270C, strain vph1, stronger effect = lower value 1.04 | S. cerevisiae deletion strains, locus YOR290C, strain snf2, stronger effect = lower value 0.972 | S. cerevisiae deletion strains, locus YOR316C, strain cot1, stronger effect = lower value 0.986 | S. cerevisiae deletion strains, locus YPL051W, strain arl3, stronger effect = lower value 0.99 | S. cerevisiae deletion strains, locus YPL078C, strain atp4, stronger effect = lower value 1.02 | S. cerevisiae deletion strains, locus YPL106C, strain sse1, stronger effect = lower value 0.937 | S. cerevisiae deletion strains, locus YPL240C, strain hsp82, stronger effect = lower value 0.993 | S. cerevisiae deletion strains, locus YPL241C, strain CIN2, stronger effect = lower value 0.979 | S. cerevisiae deletion strains, locus YPL256C, strain CLN2, stronger effect = lower value 1.03 | S. cerevisiae deletion strains, locus YPR119W, strain clb2, stronger effect = lower value 0.983 | S. cerevisiae deletion strains, locus YPR141C, strain kar3, stronger effect = lower value 0.989 | S. cerevisiae deletion strains, locus YPR163C, strain tif3, stronger effect = lower value 0.989 | S. cerevisiae deletion strains, locus YPR167C, strain met16, stronger effect = lower value 0.988 | S. cerevisiae deletion strains, strain wtn01, stronger effect = lower value 1 | S. cerevisiae strains, strain wild type, stronger effect = lower value 0.987
